# Assay results taken from PMC11062922 (Nature Chemical Biology, 2023).
# Read-outs that look alike come from different tables or passages of the source.
# Experiments:
# Parameters in all cases: species or system human, MV4-11 + K-562 + COLO205 + SK-N-BE2 + OVCAR-8
# AXL = settings: read-out: apparent Kd; compound concentrations: 100 nM and 1000 nM (sheet 'Samples'), CATDS: 1.37984345324301E-2; n = 1
# FGFR1 = settings: read-out: apparent Kd; compound concentrations: 100 nM and 1000 nM (sheet 'Samples'), CATDS: 1.6795329465602301E-2; n = 1
# MET = settings: read-out: apparent Kd; compound concentrations: 100 nM and 1000 nM (sheet 'Samples'), CATDS: 7.7828561887260297E-2; n = 1
# NUAK2 = settings: read-out: apparent Kd; compound concentrations: 100 nM and 1000 nM (sheet 'Samples'), CATDS: 9.7596009365087198E-3; n = 1
# ULK3 = settings: read-out: apparent Kd, n = 1
# CDC7 = settings: read-out: apparent Kd, n = 1
# PRKCA = settings: read-out: apparent Kd; compound concentrations:100 nM and 1000 nM (sheet 'Samples'); n = 1
# MAP4K3 = settings: read-out: apparent Kd, n = 1
# PAK6 = settings: read-out: apparent Kd; compound concentrations:100 nM and 1000 nM (sheet 'Samples'); n = 1
# EIF2AK1 = settings: read-out: apparent Kd; compound concentrations: 100 nM and 1000 nM (sheet 'Samples'), CATDS: 0.41818384912394302; n = 1
# STK11 = settings: read-out: apparent Kd; compound concentrations:100 nM and 1000 nM (sheet 'Samples'); n = 1
# FECH = settings: read-out: apparent Kd; compound concentrations:100 nM and 1000 nM (sheet 'Samples'); n = 1
# MAPK1 = settings: read-out: apparent Kd, n = 1
# AIFM1 = settings: read-out: apparent Kd, n = 1
# MST1R = settings: read-out: apparent Kd; compound concentrations:100 nM and 1000 nM (sheet 'Samples'); n = 1
# PRKCQ = settings: read-out: apparent Kd; compound concentrations: 100 nM and 1000 nM (sheet 'Samples'), CATDS: 0.114661548989235; n = 1
# AKT3 = settings: read-out: apparent Kd; compound concentrations:100 nM and 1000 nM (sheet 'Samples'); n = 1
# TP53RK = settings: read-out: apparent Kd, n = 1
# [1] = compound concentrations:100 nM and 1000 nM (sheet 'Samples')
structure (smiles),measurement,setting,value
CNC(=O)c1ccccc1Nc1nc(Nc2cccc(CS(C)(=O)=O)c2)ncc1C.O=CO [GSK1520489A],potency estimated from few doses,AXL,374 nM
same,potency estimated from few doses,FGFR1,213 nM
same,potency estimated from few doses,MET,12.2 nM
same,potency estimated from few doses,NUAK2,1500 nM
same,potency estimated from few doses,"ULK3; compound concentrations: 100 nM and 1000 nM (sheet 'Samples'), CATDS: 1.2201291111952599E-2",563 nM
N#Cc1cccc(Nc2nccc(-c3cnn4ncccc34)n2)c1 [GW778894X],potency estimated from few doses,CDC7; [1],1240 nM
same,potency estimated from few doses,PRKCA,1180 nM
Cn1cc(-c2cnc(N)c3c(-c4ccc5c(c4)CCN5C(=O)Cc4ccccc4)csc23)cn1 [GSK2593074A],potency estimated from few doses,MAP4K3; [1],1570 nM
COc1cc2ncn(-c3cc(OCCCc4ccccc4)c(C(N)=O)s3)c2cc1OC [GSK205189A],potency estimated from few doses,PAK6,1960 nM
Cl.Cn1c(=O)c(Cc2ccc(F)cc2F)cc2cnc(NC3CCOCC3)nc21 [RO3308757-001],potency estimated from few doses,PAK6,1650 nM
Cn1cc(-c2ccc3c(c2)CCN3C(=O)Cc2cccc(Cl)c2)c2c(N)ncnc21 [GSK2606590A],potency estimated from few doses,EIF2AK1,679 nM
COc1cccc(-c2c[nH]c3c(N/N=C/c4ccncc4)ncnc23)c1 [GW814408X],potency estimated from few doses,STK11,1900 nM
Nc1nc(N)c2nc(-c3ccccc3)[nH]c2n1 [SKF-12778],potency estimated from few doses,STK11,1740 nM
same,potency estimated from few doses,ULK3; [1],1140 nM
COc1cc2ncn(-c3cc(OCc4ccncc4)c(C(N)=O)s3)c2cc1OC [GSK336313A],potency estimated from few doses,FECH,2250 nM
Nc1ncc(-c2cn[nH]c2)c2scc(-c3ccc4c(c3)CCN4C(=O)Cc3ccccc3)c12 [GSK2593067A],potency estimated from few doses,"MAP4K3; compound concentrations: 100 nM and 1000 nM (sheet 'Samples'), CATDS: 5.6013670337788E-2",2210 nM
Cn1cc(C2=C(c3cccc([N+](=O)[O-])c3)C(=O)NC2=O)c2ccccc21 [RO0317474-000],potency estimated from few doses,"CDC7; compound concentrations: 100 nM and 1000 nM (sheet 'Samples'), CATDS: 0.13743963750211899",1670 nM
CC(=O)Nc1ccc2c(C3=C(c4cn(C)c5ccccc45)C(=O)NC3=O)cn(C)c2c1 [RO0317596-000],potency estimated from few doses,"MAPK1; compound concentrations: 100 nM and 1000 nM (sheet 'Samples'), CATDS: 0.12847476759448101",1100 nM
COc1cc(F)c(F)c(F)c1C(=O)c1cnc(NC2CCN(S(C)(=O)=O)CC2)nc1N [RO4600703-000],potency estimated from few doses,AIFM1; [1],939 nM
same,potency estimated from few doses,MAPK1; [1],1580 nM
Cc1[nH]nc2c1N=C(c1ccccc1Cl)c1cc([N+](=O)[O-])ccc1N2 [RO0274406-000],potency estimated from few doses,"MAPK1; compound concentrations: 100 nM and 1000 nM (sheet 'Samples'), CATDS: 7.1630348262951699E-2",1230 nM
NC(=O)c1cccnc1COc1cc(-c2ccc(N3CCOCC3)nc2)cc2ncccc12 [BI01125081],potency estimated from few doses,MST1R,1120 nM
COc1ccc(C2=C(c3cn(C)c4ccccc34)C(=O)NC2=O)cc1OC [RO3206363-000],potency estimated from few doses,PRKCQ,82.8 nM
Nc1c(C(=O)c2ccccc2)cnn1-c1ccc(F)cc1 [RO1151246-000],potency estimated from few doses,AKT3,1420 nM
same,potency estimated from few doses,TP53RK; [1],1850 nM
Fc1ccc(-c2ncn(C3CCNCC3)c2-c2ccnc(Oc3ccc4c(c3)OCO4)n2)cc1 [SB-250715],potency estimated from few doses,AKT3,2290 nM
Cc1ccc(C(=O)NC2CC2)cc1-c1ccc2[nH]ncc2c1 [GW820759X],potency estimated from few doses,"AIFM1; compound concentrations: 100 nM and 1000 nM (sheet 'Samples'), CATDS: 0.35268476986263803",1040 nM
COc1cccc(C2=C(c3cn(C)c4c(C)cccc34)C(=O)NC2=O)c1 [RO3301012-000],potency estimated from few doses,"CDC7; compound concentrations: 100 nM and 1000 nM (sheet 'Samples'), CATDS: 0.10055770090402801",1800 nM
Cl.Fc1cccc(COc2ccc(Nc3ncnc4cc(-c5ccc[nH]5)sc34)cc2Cl)c1 [GW693881A],potency estimated from few doses,"AIFM1; compound concentrations: 100 nM and 1000 nM (sheet 'Samples'), CATDS: 0.160865216132973",1350 nM
CCCCCNC(=O)[C@@H]1CCCN2C(=O)CC[C@H](NC(=O)[C@H](Cc3ccc(OP(=O)(O)O)cc3)NC(C)=O)C(=O)N12 [RO0324694-000],potency estimated from few doses,AIFM1; [1],1670 nM
COc1ccc(Nc2nccc(N3CCC(NC(=O)Nc4cccc(OC)c4)C3)n2)cc1 (stereo not drawn) [GSK1379742A],potency estimated from few doses,"TP53RK; compound concentrations: 100 nM and 1000 nM (sheet 'Samples'), CATDS: 0.10793216189185099",2270 nM
Cl.Oc1ccc2ncnc(Nc3ccc(OCc4ccccc4)cc3)c2c1 [GI262866A],potency estimated from few doses,MAPK1; [1],617 nM
Cn1cc(C2=C(c3cn(CCCCCO)c4ccccc34)C(=O)NC2=O)c2ccccc21 [RO0318053-000],potency estimated from few doses,"CDC7; compound concentrations: 100 nM and 1000 nM (sheet 'Samples'), CATDS: 8.0152233997933905E-2",1890 nM
